High-throughput results deposited in PubChem BioAssay by several laboratories.
Shown are actives, neighbours in structure and some others; about 4.7% of the full set was active somewhere.
HSP90 inh – blocks HSP90-mediated luciferase refolding in reticulocyte lysate; Rabbit reticulocyte lysate, luciferase refolding luminescence, 3 h; inhibition, % at 5.6 µM; 0.91% of 290,000 active;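 active means inhibition above the screen-wide mean plus 3 SD, computed separately per campaign, cut at about 16% in these data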;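 further: 0% = DMSO wells and 100% = 60 µM geldanamycin wells; inhibitors lower the luminescence because luciferase stays unfolded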
HSF-1 act – increases HSF-1 driven luciferase reporter signal | activation, % at 9 µM | NIH3T3-HGL HSF-1 luciferase reporter, MG132, 8 h; 100% = twice DMSO control signal | 1.7% of 300,000 active | AID 504408;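 active means mean replicate activation of at least 50% with a set share of replicates each reaching 50%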;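 further: 0% = median of the neutral control wells and 100% = twice that signal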
TWEAK-Fn14 inh – TWEAK-Fn14 signaling inhibition | TWEAK-stimulated Fn14 reporter cells, luciferase luminescence, 8 h | inhibition, % at 10 µM | 2% of 360,000 active | AID 1159606; in the data active means inhibition above about 50%
TROY signal inh – inhibitors of TROY-dependent NF-kB signaling; Q293 LMP1-TROYcd NF-kB luciferase reporter, 4 h; inhibition, % at 10 µM; 0.98% of 360,000 active; AID 1347056;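 active means compounds whose plate-normalised and pattern-corrected inhibition of the luciferase reporter signal at the single screening dose is 50% or more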
HSF1 inh – HSF1 inhibition | 0.77% of 300,000 active | AID 2098 | activity change, negative = inhibition, % at 7.5 µM (by protocol) | NIH3T3-HGL HSE-luciferase, MG132-induced, luminescence 8 h; stronger effect = lower value;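 active means more than half of replicate wells show activity change below -50%, luminescence cut by over half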;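 further: luciferase reports HSF-1 transcriptional activity via heat shock element; 0% = median of DMSO wells and -100% = zero luminescence signal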
LMP1 NFkB inh – reduces LMP1-driven NF-kappaB luciferase signal | 0.69% of 350,000 active | inhibition, % at 12.5 µM | AID 504558 | LMP1-induced NF-kappaB luciferase reporter cells, luminescence; in the data active means inhibition above about 41%;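 further: 0% = neutral control wells and 100% = reference inhibitor control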
The depositor's hits bear a star; . = not tested or not shown.

SMILES | HSP90 inh | HSF-1 act | TWEAK-Fn14 inh | TROY signal inh | HSF1 inh | LMP1 NFkB inh
CCOC(=O)C(=Cc1ccc(F)cc1)C(=O)OCC | 1 | 126* | . | . | 122 | .
CCn1c(-c2cc(-c3ccccc3)sc2N)n[nH]c1=S | -3 | 64* | -19 | -21 | 29 | -6
CCN(CC)C(=O)C1=C(C)N(Cc2ccc(C(C)(C)C)cc2)C(=O)C(CC(=O)NC2CCCC2)C1 (stereo not given) | . | . | -9 | 5 | . | -9
Cc1cc2nc(-c3ccc(F)cc3)c(CC3CCCCC3)n2c(C)c1Br | . | . | -16 | -22 | . | .
Cc1cc(NC(=O)CCCSc2nc(-c3ccco3)cc(C(F)(F)F)n2)n(-c2ccccc2)n1 | 4 | -9 | 62* | . | -2 | -9
Cc1nc(N)nc(N)c1/C=C/C(C)(C)c1ccc(Cl)cc1 | -1 | -11 | 36 | 36 | -8 | 46*
Clc1ccccc1-c1nc2ccccc2c2nc3ccccc3n12 | -2 | 26 | 30 | 57* | 1 | 1
CC1N(C)c2cc(NC(=O)c3ccco3)c(P(=O)(Nc3ccc([N+](=O)[O-])cc3)N3CCOCC3)cc2C1(C)C (stereo not given) | -1 | -1 | 3 | -4 | -1 | -7
COc1ccc(Cc2c(-c3ccc(OC)c(OC)c3)nc3ccc(C)cn23)c(C)c1 | . | . | -17 | 9 | . | .
Cc1ccc([C@@H]2CC(=O)[C@@H]3CN(S(=O)(=O)c4ccc(C)cc4)[C@H](c4ccc(Cl)cc4)C[C@@H]3N2S(=O)(=O)c2ccc(Cl)cc2)cc1 | . | . | -17 | -4 | . | 5
CN(CC(=O)Nc1cccc(F)c1)C(=O)c1cccc(S(=O)(=O)N2CCN(c3ccc(F)cc3)CC2)c1 | . | . | 18 | 25 | . | 9
CC(=O)NC(c1ccc(F)c(F)c1)c1nc(-c2cccc(C(=O)O)c2)cs1 (stereo not given) | . | . | -17 | -65 | . | .
C/C(NCCc1ccccc1)=C1/CCOC1=O | . | . | -9 | 4 | . | 0
COC(=O)COc1ccc(S(=O)(=O)Nc2ccc3c(c2)OCCO3)cc1C | 0 | -11 | 56* | 56* | -17 | 10
[O-][n+]1ccccc1SC/C=C/c1ccccc1 | -2 | 53* | -9 | -23 | 22 | 3
O=C(N/N=C/C(Br)=C\c1ccccc1)c1ccco1 | -1 | 108* | -19 | -56 | 110 | -17
C=CCN(CC=C)c1ncnc2[nH]ncc12 | . | . | 67* | 32 | . | 29
COc1ccccc1/C=N\NC(=O)c1c(C)nc2ccc(Cl)cn12 | 5 | 45 | 15 | -1 | 14 | 1
CCc1nc2c(OCc3cc(Cl)cc(Cl)c3)cccn2c1N(C)C(=O)Nc1ccccc1OC | . | . | -8 | 2 | . | .
O=C(COC(=O)c1cccc(OC(F)F)c1)Nc1cc(S(=O)(=O)N2CCCC2)ccc1Cl | . | . | -4 | 11 | . | -6
COc1cccc(/C=C2\SC(=S)N(CCC(=O)NCCc3ccc(O)cc3)C2=O)c1 | -1 | -6 | -5 | 5 | 5 | 41*
CCn1c(SCC#N)nc2ccccc2c1=O | -1 | 6 | -12 | 7 | 7 | -3
N#CNC(=Nc1ccccc1)SCc1ccc(C(=O)O)cc1 | 0 | 12 | 1 | 2 | 0 | -3
Cc1ccc(NC(=O)Nc2ccc(C(=O)N3CCOCC3)cc2)cc1 | -4 | -15 | 5 | -23 | -10 | 7
C=CCN1C=CC(=C/C=C(/C#N)C(=O)OCC)C=C1 | 2 | 18 | 50* | -22 | 21 | 4
SMILES | HSP90 inh | HSF-1 act | TWEAK-Fn14 inh | TROY signal inh | HSF1 inh | LMP1 NFkB inh
O=C(COC(=O)c1cccc(N2C(=O)C3CC=CCC3C2=O)c1)c1ccccc1 (stereo not given) | -3 | 15 | -6 | -31 | 11 | 5
CCCC(C)C(=O)Nc1ccc2c(c1)OCCO2 (stereo not given) | 1 | -36 | 53* | 37 | -33 | 9
CCOc1ccccc1NC(=O)c1cccc(N2C(=O)CCC2=O)c1 | -6 | 6 | -9 | -17 | -5 | 4
Nc1c(N(CCCO)C(=O)CCCN2C(=O)c3cccc4cccc(c34)C2=O)c(=O)[nH]c(=O)n1Cc1ccccc1 | . | . | -20 | -2 | . | 4
C=CCN1CCc2c(cc(O)c(O)c2Cl)C(c2ccccc2)C1 (stereo not given) | . | 2 | -13 | -4 | 4 | -3
O=C(NC(NC(=S)Nc1ccccc1Cl)C(Cl)(Cl)Cl)c1cccc(Cl)c1 (stereo not given) | 1 | 32 | 76* | 36 | -1 | 15
CC1(C)CC(N2CCC(=O)NC2=S)CC(C)(C)N1 | . | -2 | -8 | 6 | -13 | -2
O=C(CC1C[C@H](C(=O)N2CCOCC2)[C@@]2(CCC3CCCC3)c3[nH]c4ccccc4c3CCN2C1=O)NCCN1CCOCC1 (stereo not given in full) | . | . | 0 | 7 | . | 12
Nc1ncnc2nc(N3CCN(C(=O)c4ccccc4)CC3)[nH]c12 | -1 | -80 | 7 | 0 | -73* | 1
COC(=O)c1sc(NC(=S)NC(=O)c2ccccc2)nc1C | -4 | -6 | 7 | 52* | -9 | -33
CC(=O)OCC(=O)N1N=C(c2ccc3ccccc3c2)CC1c1ccccc1 (stereo not given) | -4 | 53* | -2 | -21 | 27 | 5
C[C@@H]1CN([C@H](C)CO)C(=O)CCCn2nncc2CO[C@H]1CN(C)Cc1cccc(C(F)(F)F)c1 | . | . | 0 | -12 | . | 3
COc1ccc(C(=O)NCCn2cc(SCC(=O)N3CCOCC3)c3ccccc32)cc1 | 47* | -15 | 34 | 67* | -12 | -8
O=C(Nc1ccncc1)c1cncc(Br)c1 | 3 | -8 | 23 | 4 | -16 | -2
N#C/C(=C\c1cccc(Br)c1)C(=O)N1CCCCC1 | 17* | 22 | 24 | -18 | -4 | 10
CCN(CC)c1ccc(/C=N/NC(=O)C(O)(c2ccccc2)c2ccccc2)o1 | -1 | 281* | . | . | 164 | .
CCCNS(=O)(=O)c1ccc(CCC(=O)Nc2cc(Cl)ccc2Oc2ccccc2)cc1 | 5 | -18 | 66* | 25 | -8 | 6
O=C1C(Cl)=C(NCCN2CCCCC2)C(=O)c2ccccc21 | 3 | 0 | 93* | 54* | 10 | 13
CCCC#Cc1ccc2c(c1)O[C@@H](CN(C)Cc1ccc3c(c1)OCO3)[C@H](C)CN([C@@H](C)CO)S2(=O)=O | . | . | 2 | 2 | . | 9
CCCNC(=O)c1ccc(COc2cccc3ccccc23)o1 | 3 | 8 | 6 | -5 | 0 | 2
CC(C)N1C(=O)C(=O)N(CC(=O)N2c3ccccc3CC2C)C1=O (stereo not given) | . | . | 3 | -1 | . | -3
S=C(Nc1ccc2nsnc2c1)N1CCCCCC1 | -1 | 62* | -15 | -4 | 41 | -11
NC(=O)Cc1ccc(C(=O)c2ccc(Cl)cc2)s1 | -1 | -72 | -24 | -20 | -64* | -11
CNc1cc(-n2nc(C)cc2-c2ccccc2)ncn1 | -1 | -3 | 6 | 14 | 2 | -25
CCN(CC)c1ncnc2c1ncn2[C@H]1CN(Cc2cc(OC)c(OC)c(OC)c2)C[C@@H](CO)O1 | . | . | -3 | 8 | . | .
C#CCOCCOCCOCCNc1nc(N2CCN(C(=O)CCCCCCCCCCNC(=O)[C@H](CCCCN)n3cc(C)nn3)CC2)nc(N2CCN(C(=O)CCCCCCCCCCNC(=O)[C@@H]([C@H](C)O)n3cc(C)nn3)CC2)n1 | . | . | -1 | -25 | . | -8
